# Screening results deposited in PubChem BioAssay by National Center for Advancing Translational Sciences (NCATS).
# Compounds with a hit are over-represented: about 19% of the library has one in this group of screens.
# HepG2 viability: counter-screen for TGF-b inhibitors: cytotoxicity in HepG2 cells. AID 588856. HepG2 CAGA-GFP viability, ATP luminescence, 18 h. 410,000 tested, 0.76% active. Potency, µM (series often up to 46.1 µM), actives largely listed as cytotoxic
#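 HepG2 CAGA-GFP cells (1000/well, DMEM with 1% FBS) received compound, then TGF-beta at 500 pg/mL final, and were incubated 18 hours at 37 degrees C. Viability was read by CellTiter-Glo luminescence. Media-only wells were set as complete cell-killing and DMSO as no toxicity.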
# IL1B secr inh: inflammasome signaling inhibition, IL-1 beta readout | 360,000 tested, 4.7% active | THP-1 LPS/ATP IL-1B secretion, AlphaLISA, 16 h; hits give low values | activity change, % at 57.5 µM; in the data active = activity change below about -50%; inconclusive = mostly about -30% to -49%
#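 Secreted IL-1B measured by AlphaLISA bead assay after 16 h compound exposure of THP-1 cells; compounds (final up to 57.5 uM) added 1 h before LPS (250 ng/mL) and ATP (1.25 mM) stimulation; lower signal means less secretion.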
# TDP1 block: inhibitors of human tyrosyl-DNA phosphodiesterase TDP1; 350,000 tested, 0.28% active; Q9NUW8; Potency, µM (doses to about 130 µM), most hits filed as inhibitors; recombinant TDP1, AlphaScreen DNA substrate cleavage; note: nearly all actives have a fitted effect of over 40% in size
# Target sequence (Q9NUW8 whole entry, looked up): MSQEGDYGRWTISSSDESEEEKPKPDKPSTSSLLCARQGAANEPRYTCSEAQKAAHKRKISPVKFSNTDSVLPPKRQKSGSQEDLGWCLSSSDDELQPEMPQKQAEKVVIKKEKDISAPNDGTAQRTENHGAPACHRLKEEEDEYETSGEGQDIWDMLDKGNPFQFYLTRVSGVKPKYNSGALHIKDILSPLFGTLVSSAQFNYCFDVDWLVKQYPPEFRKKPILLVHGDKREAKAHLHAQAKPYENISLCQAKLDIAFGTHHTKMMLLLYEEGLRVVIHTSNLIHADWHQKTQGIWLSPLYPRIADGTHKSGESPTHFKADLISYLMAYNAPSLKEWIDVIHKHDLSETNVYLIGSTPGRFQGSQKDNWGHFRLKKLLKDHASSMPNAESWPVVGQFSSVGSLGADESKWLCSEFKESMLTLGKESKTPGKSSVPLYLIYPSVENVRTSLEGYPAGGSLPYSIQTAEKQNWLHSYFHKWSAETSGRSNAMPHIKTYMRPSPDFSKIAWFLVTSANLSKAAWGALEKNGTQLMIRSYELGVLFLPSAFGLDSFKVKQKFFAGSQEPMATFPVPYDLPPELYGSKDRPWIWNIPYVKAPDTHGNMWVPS
#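 Here, a 5' biotin and 3' phosphotyrosine-FITC DNA oligonucleotide reports Tdp1 activity: intact substrate bridges AlphaScreen beads, while cleavage leaves a 3' phosphate and drops signal. All incubations at room temperature.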
# DT40 TDP1 no CPT: qHTS for Inhibitors of human tyrosyl-DNA phosphodiesterase 1 (TDP1): qHTS in cells in absence of CPT; DT40 Tdp1-/- hTDP1 cells, no CPT, ATP luminescence, 48 h; Potency, µM (top dose mostly 46.2 µM), most hits filed as inhibitors; 420,000 tested, 15% active; note: nearly all actives have a fitted effect of over 55% in size
#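 Growth of hTDP1-complemented DT40 Tdp1-knockout cells is measured by ATP luminescence after at least 48 hr compound exposure at 37 °C, with DMSO substituting for the 20 nM CPT used in the parallel screen.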
# TGFb SMAD3 inh: inhibitors of TGF-b signaling | HepG2 CAGA-GFP TGF-b/SMAD3 reporter, GFP fluorescence, 18 h; TGF-beta stimulated, 500 pg/mL final | Potency, µM (top dose mostly 46.1 µM), usual class: inhibitors | 410,000 tested, 1.2% active | AID 588855; note: nearly all actives have a fitted effect of over 65% in size
#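 HEPG2 CAGA-GFP reporter cells (1000/well, DMEM with 1% FBS) received compounds, then recombinant TGF-beta at 500 pg/mL final for 18 hours at 37 degrees C. Per-cell GFP summed per well was normalised to unstimulated and stimulated DMSO controls before curve fitting.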
# DT40 TDP1 CPT: growth inhibition of DT40 Tdp1-/-;hTDP1 cells with camptothecin (screen for TDP1 inhibitors); Potency, µM (series often up to 46.2 µM), most hits filed as inhibitors; chicken DT40 Tdp1-/-;hTDP1 cells + 20 nM CPT, ATP luminescence, 48 h; 420,000 tested, 12% active; note: nearly all actives have a fitted effect of over 55% in size
#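 Chicken DT40 Tdp1-/- cells complemented with human TDP1, 400 cells/well, exposed to compounds plus 20 nM camptothecin for at least 48 h at 37 C; viability read as ATP content by CellTiter-Glo luminescence.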
# Hits are given with their value; . = inactive; ? = inconclusive; / = no result given; [ ] = another dose, or the depositor's remark. Unless noted, calls come from the whole dose curve; as a rule, active = well fitted curve in the direction sought with a large enough effect; inconclusive = small, poorly fitted or top-dose-only effect, or another doubt; inactive = no such curve, though single readings can be large; an effect the other way counts as inactive or inconclusive.
SMILES,HepG2 viability,IL1B secr inh,TDP1 block,DT40 TDP1 no CPT,TGFb SMAD3 inh,DT40 TDP1 CPT
COCC(C)n1c(SCC(=O)NC(=O)Cc2ccccc2)nc2ccccc2c1=O (stereo not drawn),.,.,.,.,.,?
O=C(Nc1nc(=O)n(C(=O)C2CC2)s1)c1ccccc1,.,?,.,23µM,?,21µM
O=C(C[N+]12CCCc3cccc(c31)CCC2)c1ccc2ccccc2c1,.,/,/,7.1µM,.,5µM
CCCNC(=O)OC[C@@H]1O[C@H](CCO/N=C(\C)CCN2CCc3nc(-c4ccccc4)c(-c4ccccc4)cc3C2)C=C[C@@H]1Oc1ccc(OC)cc1,/,/,.[21 µM],/,/,/
COc1cc(COc2ccc3c(C)c(Cc4ccccc4)c(=O)oc3c2)cc(OC)c1OC,.,.,.,?,.,?
O=C(NCCc1ccccc1)C1Cc2c(-c3ccccc3)ccnc2O1 (stereo not drawn),.,.,/,?,.,?
CCCN1CNc2c(c(=O)[nH]c(=S)n2CCC(C)(C)C)C1,/,/,.,12.6µM,/,?
CC1=C(C(=O)OCC2CCCO2)C(c2ccccc2OC(C)C)C2=C(CC(c3ccco3)CC2=O)N1 (stereo not drawn),.,.,.,?,.,.
Cc1c(Cl)cccc1NC(=O)c1ccc2c(c1)CCN2S(=O)(=O)c1ccccc1,.,/,.,?,.,?
CCCN1C(=O)S/C(=C\c2ccc(N3CCOCC3)cc2C)C1=O,/,/,.,/,/,/
O=C(CCCOc1ccc(Br)cc1)Nc1nnc(C2CC2)s1,.,.,.,.,.,.
COc1ccc(NC(=O)CSc2nc(-c3ccccc3)[nH]c2-c2ccccc2)cc1OC,.,/,.,8.2µM,?,15µM
C=CC[C@H](CC(=O)N(CCO)Cc1ccccc1)C(=O)N[C@@H](COC(=O)[C@H](CC=C)CC(=O)OC(C)(C)C)Cc1c[nH]c2ccccc12,.,-61.8,.,16.4µM,?,14.6µM
CC(=O)c1c(O)cc(C)n(Nc2nc(C)cc(C)n2)c1=O,.,.,.,?,?,18.4µM
O=C(CSc1ncnc2sc3c(c12)CCCC3)N1CCC(c2noc3ccc(F)cc23)CC1,.,.,.,10µM,.,11.2µM
Cc1ccc(NCCC(=O)c2cccs2)cc1,.,.,.,5.17µM,?,2.91µM
CCOc1ccccc1N(CC)C(=O)c1cc2c(=O)n(CC)c3ccccc3c2s1,.,/,.,16µM,18µM,15µM
CC(=O)N1CCC(O)(c2ccc3c(c2)OCO3)CC1,.,.,.,.,.,.
COc1ccccc1N1CCN(C(=S)Nc2ccc(F)cc2)CC1,.,.,/,.,.,.
O=C(NCCOc1ccccc1F)C1CC(=O)N(Cc2ccccc2)C1 (stereo not drawn),.,.,.,.,.,.
Fc1ccc(NC(=S)NCc2ccccc2)cc1,.,.,/,.,.,.
Cc1ccc2nc(C3CCCN(C(=S)Nc4ccccc4C)C3)[nH]c2c1 (stereo not drawn),.,.,.,21µM,?,?
CCN(CC(=O)Nc1ccccc1C(F)(F)F)C(=O)c1cc2c(s1)CCCCC2,.,-53,/,23µM,.,?
Cc1ccccc1NC(=S)NCCc1c[nH]c2ccccc12,.,.,.,?,?,.
O=C(CCc1nnc2ccc(N3CCC4(CC3)OCCO4)nn12)N1CCCCC1,.,.,.,.,.,.
SMILES,HepG2 viability,IL1B secr inh,TDP1 block,DT40 TDP1 no CPT,TGFb SMAD3 inh,DT40 TDP1 CPT
Nc1c2c(nc3ccc(Br)cc13)N(Cc1ccccc1)CC2,.,?,.,20.6µM,?,?
COc1cccc(-c2ccc3c(N)c(C(=O)Nc4cc(C(F)(F)F)ccc4OC)sc3n2)c1,.,/,/,.,.,.
O=C(Nc1cccc2ccccc12)/C(=C/c1ccc([N+](=O)[O-])cc1)NC(=O)c1ccccc1,.,.,.,21µM,.,8.2µM
O=C(Nc1cccc2cccnc12)c1ccc(-c2cccc(Cl)c2)o1,.,/,.,?,.,.
CC1=C(C(=O)Nc2cccc(C(=O)NC(C)c3ccccc3)c2)SCCO1 (stereo not drawn),.,.,/,16.4µM,.,?
COc1ccc(-c2nc3c(C)cc(Br)cn3c2Cc2ccc(C)cc2)cc1OC,.,.,/,?,?,?
CCC(Sc1ncc(S(=O)(=O)c2ccc(Cl)cc2)c(=O)[nH]1)C(=O)Nc1ccc(OC)cc1 (stereo not drawn),.,/,.,/,.,/
O=C(Cc1ccc(F)cc1)N1CCC(CC2CC(c3ccc(Cl)cc3)=NO2)(C(=O)NCC2CCCCC2)CC1 (stereo not drawn),.,-55,/,?,.,?
CCCOc1cc(N(CC)CC)ccc1/C=C(/C#N)c1nc2ccc(C)cc2[nH]1,.,.,.,13µM,.,21µM
COc1cc(C(=O)Nc2ccc(-c3cc(C(F)(F)F)nn3-c3ccccc3)cc2)cc(OC)c1OC,.,/,.,14.6µM,.,16.4µM
CCc1nn(CC(=O)NCc2ccccc2)c(=O)c2cccn12,.,/,.,.,.,.
COc1cccc(-n2c(=O)c3cc(OC)c(OC)cc3n(CC(=O)Nc3ccccc3)c2=O)c1,.,/,.,?,.,?
Cc1nc(SCC(=O)Nc2sccc2C(N)=O)c2c(C)c(C)sc2n1,.,.,/,?,.,20.6µM
COC(=O)C1CCCCN1Cc1ccc2c(c1)CN(C(=O)c1ccc(F)cc1)CCO2 (stereo not drawn),/,/,/,.,/,.[9.04 µM]
CC(=O)c1c(N2CCN(Cc3ccc4c(c3)OCO4)CC2)nc(=S)n(-c2ccccc2)c1C,.,.,.,18µM,.,?
O=C(NCCc1ccccc1Cl)c1ccc2c(c1)nc1n2CCOC1,.,/,.,.,?,.
CC[C@H](C)[C@H](NC(=O)[C@H](CCC(=O)O)NC(=O)CNC(=O)[C@@H](NC(=O)[C@H](CCC(=O)O)NC(=O)[C@H](CCC(=O)O)NC(=O)[C@H](CC(C)C)NC(=O)CNC(=O)[C@@H]1CCCN1C(=O)[C@H](CCC(=O)O)NC(=O)[C@@H](N)[C@@H](C)O)C(C)C)C(=O)N[C@@H](CCC(=O)O)C(=O)N[C@@H](CCC(N)=O)C(=O)N[C@@H](CCCCN)C(=O)N[C@@H](CCC(N)=O)C(=O)N[C@@H](CC(C)C)C(=O)N[C@@H](CCC(N)=O)C(=O)O,/,/,.,/,/,/
Cc1cc(O)c(C=O)c2c1C(=O)Oc1c(C)c(O)c3c(c1O2)C(O)OC3=O (stereo not drawn),/,/,7.94µM,.,/,.
O=C(CCS(=O)(=O)c1ccccc1)Nc1nc2cc3c(cc2s1)OCO3,.,-52,.,?,?,?
COc1cc(OC)c(OC)cc1/C=N/NC(=O)c1ccc(=O)n(C)c1,.,.,.,.,.,.
COc1ccc(N2CCN(C(=O)c3cc4cc5ccc(Cl)cc5nc4o3)CC2)cc1,.,/,.,.,.,.
COc1ccc(NC(=O)c2ncoc2-c2ccco2)cc1Cl,.,/,.,.,.,.
CCc1ccc(C2CC(=O)Nc3c2c(=O)n(C)c2ncnn32)cc1 (stereo not drawn),.,/,.,/,.,/
COc1cc(C(=O)Nc2scc(-c3ccccc3)c2C(=O)O)cc(OC)c1OC,.,.,/,13µM,.,?
